# Data as given in the supplement of paper PMC13380429.
# Experiments:
# [1] = system: Vero E6 infected with SARS-CoV-2; test: morphology score (similarity to uninfected cells); higher = more like uninfected cells; conditions: 24 h
# [2] = system: Vero E6 infected with SARS-CoV-2; test: SARS-CoV-2 infection rate relative to infected DMSO; higher = more infection, active = 60 or less; conditions: 24 h
Structure (SMILES),morphology score [1],SARS-CoV-2 infection rate [2]
C[N+]1(C)CCC(OC(=O)C(c2ccccc2)c2ccccc2)CC1 (10 µM),0.103,114% (inactive)
Cn1cc(-c2ccc(S(=O)(=O)n3ccc(/C=C/C(=O)Nc4ccccc4N)c3)cc2)cn1 (10 µM),-0.0742,105% (inactive)
Nc1n[nH]c2nc3ccccc3nc12 [CDK1-5-inhibitor] (10 µM),-0.113,112% (inactive)
CN1C(=O)C(F)=C[C@]2(C)[C@H]3CC[C@]4(C)[C@@H](C(=O)NCc5nc6cccnc6[nH]5)CC[C@H]4[C@@H]3CC[C@@H]12 (10 µM),0.0239,100% (inactive)
Nc1cc2c3ccccc3ccc2c2ccccc12 [6-aminochrysene] (10 µM),0.144,101% (inactive)
COC1=CC(=O)C[C@@H](C)[C@]12Oc1c(Cl)c(OC)cc(OC)c1C2=O [griseofulvin] (10 µM),0.0707,104% (inactive)
CN(C(=O)CN1C(=O)COc2cc(Cl)c(Cl)cc21)[C@@H](CN1CCCC1)c1ccc(-c2cccc(C(N)=O)c2)cc1 (0.833333 µM),0.0807,104% (inactive)
Oc1cc(O)c2c(c1)O[C@H](c1ccc(O)c(O)c1)[C@H](O)[C@H]2c1c(O)cc(O)c2c1O[C@H](c1ccc(O)c(O)c1)[C@H](O)C2 [procyanidin-B-2] (10 µM),0.114,106% (inactive)
CN(C)Cc1cccc(N=C(c2ccccc2)c2c(O)[nH]c3cc(C(=O)N(C)C)ccc23)c1 (10 µM),-0.271,112% (inactive)
C[C@H]1[C@H](C)CC[C@]2(C(=O)O)CC[C@]3(C)C(=CC[C@@H]4[C@@]5(C)C[C@@H](O)[C@H](O)C(C)(C)[C@@H]5CC[C@]43C)[C@H]12 [corosolic-acid] (10 µM),-0.302,116% (inactive)
